Experimental data: PMC5540273 (PLoS ONE, 2017)

Assays:
Details in all cases: concentration: 1 μM, replicates: in singlicate; n = 1
BLK = tested on: BLK
BMPR1A = tested on: BMPR1A
BMPR1B = tested on: BMPR1B
BMPR2 = tested on: BMPR2
BMX = tested on: BMX
BRAF = tested on: BRAF
BRK = tested on: T1, BRK
T1 construct: gene PTK6

BRSK1 = tested on: BRSK1
BRSK2 = tested on: BRSK2
BTK = tested on: BTK
BUB1 = tested on: BUB1
CAMK1B = tested on: CAMK1B
CAMK1D = tested on: CAMK1D
CAMK1G = tested on: CAMK1G
CAMK1 = tested on: CAMK1
CAMK2A = tested on: CAMK2A
CAMK2B = tested on: CAMK2B
CAMK2D = tested on: CAMK2D
CAMK2G = tested on: CAMK2G
CAMK4 = tested on: CAMK4
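Also: KINOMEscan kinase panel screen.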

| Compound | %Inh (BLK) | %Inh (BMPR1A) | %Inh (BMPR1B) | %Inh (BMPR2) | %Inh (BMX) | %Inh (BRAF) | %Inh (BRK) | %Inh (BRSK1) | %Inh (BRSK2) | %Inh (BTK) | %Inh (BUB1) | %Inh (CAMK1B) | %Inh (CAMK1D) | %Inh (CAMK1G) | %Inh (CAMK1) | %Inh (CAMK2A) | %Inh (CAMK2B) | %Inh (CAMK2D) | %Inh (CAMK2G) | %Inh (CAMK4) |
| --- | --- | --- | --- | --- | --- | --- | --- | --- | --- | --- | --- | --- | --- | --- | --- | --- | --- | --- | --- | --- |
| COc1ccc(COc2cc(-n3cnc4ccccc43)sc2C(N)=O)cc1 [GSK1024304] | 37% | 0% | 0% | 0% | 0% | 0% | 3% | 0% | 5% | 0% | 9% | 0% | 6% | 8% | 7% | 0% | 0% | 0% | 23% | 0% |
| COc1ccc(Nc2ncc(C#N)c(Nc3ccccc3C(N)=O)n2)cc1N1CCN(C)CC1.Cl [GSK1558669] | 99.8% | 0% | 80% | 92% | 75% | 98.6% | 99.7% | 90.9% | 88% | 97.2% | 87% | 100% | 99.1% | 83% | 95.6% | 92.5% | 78% | 83% | 86% | 0% |
| COc1cc2ncn(-c3cc(OCc4sccc4Cl)c(C(N)=O)s3)c2cc1OC [GSK448459] | 32% | 0% | 0% | 14% | 0% | 0% | 11% | 37% | 45% | 0% | 55% | 25% | 0% | 0% | 4% | 0% | 0% | 2% | 12% | 0% |
| COc1cc2c(cc1OCCN1CCN(C)CC1)ncc1c3ccc(C#N)cc3[nH]c21 | 4% | 0% | 0% | 0% | 0% | 0% | 23% | 4% | 0% | 0% | 100% | 19% | 44% | 16% | 0% | 93.5% | 70% | 92.6% | 86% | 0% |
| COc1cc(Nc2nccc(N3CCC(NC(=O)c4cccc(NC(C)=O)c4)C3)n2)cc(OC)c1OC (centres unmarked) [GSK1379754] | 34% | 0% | 0% | 0% | 18% | 3% | 19% | 26% | 0% | 0% | 0% | 7% | 27% | 6% | 40% | 0% | 0% | 0% | 21% | 0% |
| c1ccc(-c2cc(-c3c[nH]nc3-c3ccccn3)ccn2)cc1 [GW576604] | 37% | 1% | 0% | 4% | 3% | 0% | 0% | 0% | 0% | 0% | 34% | 10% | 14% | 0% | 14% | 0% | 0% | 10% | 30% | 0% |
| NS(=O)(=O)c1cccc(-c2ccc3nccc(-c4cccc(S(N)(=O)=O)c4)c3c2)c1 [GW867253] | 0% | 0% | 3% | 33% | 0% | 0% | 0% | 0% | 5% | 0% | 17% | 0% | 0% | 0% | 0% | 0% | 0% | 0% | 0% | 0% |
| O=c1cc(N2CCOCC2)nc2n(Cc3cccc4ccccc34)ccn12 [GSK2333389] | 21% | 0% | 0% | 0% | 7% | 9% | 0% | 1% | 0% | 0% | 32% | 4% | 15% | 0% | 0% | 0% | 0% | 0% | 0% | 0% |
| NS(=O)(=O)c1cccc(-c2ccc3ncc(N4CCOCC4)nc3c2)c1 [GSK1535721] | 0% | 0% | 7% | 2% | 30% | 0% | 13% | 0% | 0% | 1% | 0% | 7% | 18% | 15% | 12% | 0% | 2% | 21% | 17% | 0% |
| CNc1ncnc2[nH]ncc12 [SKF-18355] | 0% | 6% | 0% | 35% | 0% | 11% | 0% | 0% | 0% | 0% | 20% | 0% | 0% | 0% | 0% | 0% | 0% | 0% | 0% | 0% |
